Laboratory results as given in PubChem BioAssay.
Active and inactive are the calls of the source. Unless noted, the rule behind the calls is not given here.

Tests used:
[1] = system: Wnt5a (protein binding on small-molecule microarray); assay: Wnt5a binders on small-molecule microarray, primary screen, biophysical, 635/667 nm fluorescence (AID 1142); details: 635 nm fluorescence, higher = more signal;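 note: fluorescence read at 667 nm with signal to noise per printed feature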
[2] = cell viability in Huh7 cells, primary screen, cytotoxicity control for HCV replication inhibitor project, CellTiter-Glo luminescence, basal, 48 h (AID 1143); details: Huh7 HCV replicon, higher = more signal, called active from +8 up or from −8 down;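 note: Huh7 hepatoma cells carrying a hepatitis C replication reporter with no stimulus; test concentration not given here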
[3] = P. aeruginosa biofilm formation inhibitors, primary screen, PAO1 strain, BacTiter-Glo luminescence, LB-PBS (AID 1144); details: 12 h, higher = more signal
[4] = CREB reporter modulators without forskolin, primary screen, cell-based, PC12, CRE-LacZ reporter, unstimulated (AID 1145); details: no forskolin, luminescence, 4.5 h, higher = more signal, called active from +8 up or from −8 down
[5] = CREB reporter modulators under forskolin, primary screen, cell-based, PC12, CRE-LacZ reporter, forskolin-stimulated (AID 1146); details: luminescence, 4.5 h, higher = more signal, called active from +8 up or from −8 down;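 note: PC12 cells with 6xCRE LacZ reporter stimulated by forskolin 10 µM; beta-galactosidase reporter signal reflecting CREB driven transcription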
[6] = target: Streptavidin (Streptomyces avidinii) (UniProt P22629); assay: streptavidin binders on small-molecule microarray, primary screen, artefact control for SMM compound annotation, biophysical, 635/667 nm fluorescence (AID 1147); details: streptavidin binding, higher = more signal;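 note: signal reflects streptavidin binding to arrayed compounds as a control protein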
Chain of Streptavidin (Streptomyces avidinii) (P22629 whole entry, looked up): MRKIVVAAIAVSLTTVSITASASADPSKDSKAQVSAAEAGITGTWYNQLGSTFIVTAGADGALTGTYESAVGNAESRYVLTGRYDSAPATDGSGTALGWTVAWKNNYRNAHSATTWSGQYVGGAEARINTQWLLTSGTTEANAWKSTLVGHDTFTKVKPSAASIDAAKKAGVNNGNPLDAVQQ

[7] = small-molecule binders of probe aInhba, primary screen, biochemical, small-molecule microarray, 635/667 nm fluorescence (AID 1148); details: higher = more signal;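 note: score merges 667nm spot fluorescence with signal-to-noise for antibody binding to printed compounds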
Torsin-1A (Homo sapiens) [8] = target: Torsin-1A (Homo sapiens) (UniProt O14656); assay: torsin A binders from cell lysate, primary screen, small-molecule microarray, wild-type, 635/667 nm (AID 1149); details: COS7 hTOR1A-WT lysate, 635 nm fluorescence, higher = more signal
Chain of Torsin-1A (Homo sapiens) (O14656 whole entry, looked up): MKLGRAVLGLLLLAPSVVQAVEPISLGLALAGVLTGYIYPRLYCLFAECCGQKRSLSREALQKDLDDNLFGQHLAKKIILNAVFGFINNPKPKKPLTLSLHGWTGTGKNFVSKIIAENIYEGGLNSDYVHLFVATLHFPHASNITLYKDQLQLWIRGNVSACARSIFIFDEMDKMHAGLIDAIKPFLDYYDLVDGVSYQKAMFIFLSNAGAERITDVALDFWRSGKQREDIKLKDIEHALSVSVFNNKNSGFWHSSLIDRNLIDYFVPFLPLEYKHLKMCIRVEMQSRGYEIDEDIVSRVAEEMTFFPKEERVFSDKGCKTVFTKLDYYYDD

Torsin-1A (Homo sapiens) [9] = target: Torsin-1A (Homo sapiens) (UniProt O14656); assay: small-molecule binders of mutant TOR1A in lysate, primary screen, cell lysate, small-molecule microarray, COS7 lysate, 635/667 nm fluorescence (AID 1150); details: COS7 hTOR1A mutant lysate, 635 nm fluorescence, higher = more signal;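 note: score pools 667 nm emission and signal to noise measuring lysate protein binding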
[10] = system: Sonic hedgehog protein (Shh); assay: small-molecule binders of Shh protein, primary screen, biochemical, small-molecule microarray, 635/667 nm fluorescence (AID 1151); details: small-molecule microarray binding, 635 nm fluorescence; higher = more signal;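 note: Shh protein binding to compounds spotted on small-molecule microarray slides; score combines spot fluorescence intensity with signal-to-noise across triplicate slides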

| SMILES | composite z-score [1] | z-score [2] | z-score [3] | z-score [4] | z-score [5] | composite z-score [6] | composite z-score [7] | composite z-score (Torsin-1A (Homo sapiens) [8]) | composite z-score (Torsin-1A (Homo sapiens) [9]) | composite z-score [10] |
| --- | --- | --- | --- | --- | --- | --- | --- | --- | --- | --- |
| C=CCNC(=O)[C@@H]1[C@H]2C(=O)O[C@H](c3ccccc3)[C@H](c3ccccc3)N2[C@H](c2ccc(OCCO)cc2)[C@@]12C(=O)N(C(=O)OCCOC)c1ccccc12 | 0.538 | -1.32 (inactive) | -0.328 (inactive) | 0.712 (inactive) | -0.477 (inactive) | -0.154 | 0.138 | 0.72 | 0.281 | 0.957 |
| CCCC1(C(=O)OC)C=C2C(=C(C(C)C)C(=O)C2C)CN1 (stereo not given) | -0.0597 | -0.349 (inactive) | 0.2 (inactive) | 0.786 (inactive) | -0.645 (inactive) | -0.481 | -0.0791 | -0.814 | 0.29 | -0.182 |
| CC(C)C[C@@H]1NC(=O)[C@@H]2C[C@H](C(=O)NCCCCCCNC(=O)CS)[C@H](c3ccc(O)cc3)N2C1=O | 0.841 | -1.88 (inactive) | -0.00979 (inactive) | -0.268 (inactive) | -0.439 (inactive) | 0.813 | -0.0933 | 0.887 | 1.21 | 2.21 |
| COCCOC(=O)N1C(=O)[C@@]2(c3cc(C#CCNC(N)=O)ccc31)[C@H](C(=O)N1CCN(c3ncccn3)CC1)[C@H]1C(=O)O[C@H](c3ccccc3)[C@H](c3ccccc3)N1[C@@H]2c1ccc(O)cc1 | -0.546 | -0.375 (inactive) | -1.09 (inactive) | 0.484 (inactive) | -0.26 (inactive) | -1.21 | -0.4 | -0.827 | -0.859 | -0.448 |
| [N-]=[N+]=NCc1ccccc1[C@H]1OC(c2ccc(OCCCO)cc2)=N[C@@]1(CCS(=O)(=O)c1ccccc1)C(=O)NCCN1CCOCC1 | 0.806 | -0.712 (inactive) | -0.561 (inactive) | 0.115 (inactive) | -0.871 (inactive) | 0.38 | 0.54 | 0.234 | 0.183 | -0.597 |
| O=C(NCCN1CCOCC1)[C@@H]1c2ccccc2C(=O)N(CC23CC4CC(CC(C4)C2)C3)[C@H]1c1ccc(CO)cc1 | 0.617 | -2.69 (inactive) | -0.634 (inactive) | 0.441 (inactive) | -0.0639 (inactive) | 1.12 | 0.0542 | 0.51 | 1.47 | 0.506 |
| COC(=O)C(CC#Cc1ccc2c(c1)[C@]1(C(=O)N2)[C@H](C(N)=O)[C@H]2C(=O)O[C@H](c3ccccc3)[C@H](c3ccccc3)N2[C@@H]1c1ccccc1OCCO)C(=O)OC | 0.151 | -6.25 (inactive) | -0.451 (inactive) | 0.362 (inactive) | -0.955 (inactive) | -0.0001 | -0.152 | 0.544 | 1.48 | 1.07 |
| O=C/C=C/c1ccc(-c2ccccc2)cc1 | -0.166 | -2.73 (inactive) | 1.68 (inactive) | 2.11 (inactive) | 3.74 (inactive) | 0.175 | -0.101 | -0.0497 | 0.0552 | 0.083 |
| C=CCNC(=O)[C@H]1[C@@H]2C(=O)O[C@@H](c3ccccc3)[C@@H](c3ccccc3)N2[C@@H](c2ccc(OCCO)cc2)[C@]12C(=O)N(C(=O)OCCOC)c1ccc(C#CCC(C(=O)OC)C(=O)OC)cc12 | 1.12 | -1.17 (inactive) | 0.0229 (inactive) | 0.0614 (inactive) | -0.228 (inactive) | 1.26 | 0.389 | 0.77 | 0.944 | 1.96 |
| CCCN1C(=O)[C@@]2(c3ccc([N+](=O)[O-])cc3)CC(=O)N(C3CCCCC3)[C@@H]2c2ccc(CO)cc21 | 0.0899 | 0.677 (inactive) | -0.0723 (inactive) | 0.389 (inactive) | -0.131 (inactive) | -0.397 | -0.168 | 0.515 | -0.187 | 1.08 |
| CCCCN1CC=CC23O[C@@H]4/C=C\CCCOC(=O)C4[C@H]2C(=O)N(CCCCCCO)[C@@H]3C1=O (stereo not given in full) | -0.525 | 0.121 (inactive) | -1.2 (inactive) | 0.475 (inactive) | -0.34 (inactive) | -0.654 | -0.154 | -1.63 | -1.49 | 0.145 |
| COc1cccc(C)c1NC(=O)O[C@H]1[C@H](OC(=O)Nc2ccc3c(c2)OCO3)[C@H](OC(=O)Nc2ccc3c(c2)OCO3)[C@@H](OC)O[C@@H]1CO | 0.469 | -2.59 (inactive) | 1.05 (inactive) | 0.558 (inactive) | -1.04 (inactive) | 1.2 | 0.226 | -0.148 | 0.533 | 2.02 |
| CC[C@@H](O[Si](C#C[Si](C(C)C)(C(C)C)C(C)C)(C(C)C)C(C)C)c1cn([C@H](C)c2ccccc2)nn1 | -0.026 | 0.428 (inactive) | -0.0357 (inactive) | -0.374 (inactive) | 0.266 (inactive) | 0.693 | -0.0044 | 0.398 | 0.458 | 0.634 |
| COc1ccc([Si](C)(C)[C@@H]2[C@@H](CC(=O)N3CCC[C@H]3CO)O[C@]3(C(=O)N(Cc4cccc(N5C(=O)c6cccc7cccc5c67)c4)c4ccccc43)[C@H]2C)cc1 | 0.614 | -5.86 (inactive) | -0.334 (inactive) | 0.819 (inactive) | -1.41 (inactive) | 0.609 | -0.129 | 0.729 | 0.499 | 1.42 |
